Results from publication PMC4336329 (PLoS ONE, 2015).
The campaign covered roughly 310,000 compounds. About 14,000 (4.5%) showed an effect of 50% or more. Effects have a minus sign here. The list comes from a sample in which strong results are over-represented; it also holds similar structures and randomly drawn compounds.

target: human ether-à-go-go-related gene (hERG) potassium channel (human, UniProt Q12809); test: primary screen, population patch clamp on CHO cells stably expressing hERG; higher = less effect of the substance
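Note: peak tail current of the secondary pulse compared with the same well before compound.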

human ether-à-go-go-related gene (hERG) potassium channel, sequence (Q12809 whole entry, looked up): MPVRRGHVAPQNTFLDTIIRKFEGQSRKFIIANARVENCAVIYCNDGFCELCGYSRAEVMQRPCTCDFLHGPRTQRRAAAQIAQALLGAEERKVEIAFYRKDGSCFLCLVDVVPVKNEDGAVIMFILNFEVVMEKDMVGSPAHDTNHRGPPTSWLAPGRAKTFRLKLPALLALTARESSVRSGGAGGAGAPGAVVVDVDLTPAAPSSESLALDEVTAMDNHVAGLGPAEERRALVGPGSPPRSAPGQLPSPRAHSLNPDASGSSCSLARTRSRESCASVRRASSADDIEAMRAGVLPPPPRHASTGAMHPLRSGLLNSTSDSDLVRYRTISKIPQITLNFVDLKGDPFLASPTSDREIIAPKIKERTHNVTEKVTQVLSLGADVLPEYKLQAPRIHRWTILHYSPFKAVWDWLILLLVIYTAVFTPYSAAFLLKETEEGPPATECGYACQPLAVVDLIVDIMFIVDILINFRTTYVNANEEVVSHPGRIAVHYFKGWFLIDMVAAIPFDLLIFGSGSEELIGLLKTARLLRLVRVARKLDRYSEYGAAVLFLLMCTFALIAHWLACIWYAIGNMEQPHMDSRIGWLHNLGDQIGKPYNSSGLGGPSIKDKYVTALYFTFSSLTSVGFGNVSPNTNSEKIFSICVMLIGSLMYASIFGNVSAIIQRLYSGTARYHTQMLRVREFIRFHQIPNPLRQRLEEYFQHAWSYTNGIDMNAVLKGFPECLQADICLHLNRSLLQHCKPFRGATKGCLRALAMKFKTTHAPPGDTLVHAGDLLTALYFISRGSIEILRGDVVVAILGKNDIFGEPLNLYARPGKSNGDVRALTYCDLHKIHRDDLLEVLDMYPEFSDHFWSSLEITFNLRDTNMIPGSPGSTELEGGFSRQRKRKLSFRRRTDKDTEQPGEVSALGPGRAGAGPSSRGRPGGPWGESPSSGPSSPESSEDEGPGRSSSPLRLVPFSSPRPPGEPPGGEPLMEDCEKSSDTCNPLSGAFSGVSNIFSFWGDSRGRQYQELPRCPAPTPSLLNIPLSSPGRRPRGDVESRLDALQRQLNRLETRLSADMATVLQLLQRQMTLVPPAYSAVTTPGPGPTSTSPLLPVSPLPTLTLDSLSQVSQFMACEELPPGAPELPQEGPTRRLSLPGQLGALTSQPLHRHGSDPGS

SMILES | hERG current change (%, negative = inhibition) at 10uM
O=C(CCN1C(=O)c2ccccc2C1=O)N1CCN(Cc2ccc(Cl)cc2Cl)CC1 | -53.4%
CC(NC(=O)CNC(=O)c1ccccc1F)c1ccc(-n2ccnc2)cc1 (stereo not drawn) | -64%
Cc1ncoc1C(=O)N1CCCC(C(=O)Nc2cccc(-c3ccc(F)cc3)c2)C1 (stereo not drawn) | -36.4%
CCOC(=O)C1(CCc2ccccc2)CCN(Cc2csc(C(C)=O)c2)CC1 | -74.8%
Cc1onc(-c2ccccc2)c1C(=O)N1CCN(Cc2ccc3c(c2)OCO3)CC1.Cl | 17.5%
COc1ccc([C@H]2CC(=O)C=C(c3cccc(C#N)c3)C2)cc1 | -72.3%
CN(C)CCNC(C(=O)Nc1cc(Cl)cc(Cl)c1)c1ccccc1 (stereo not drawn) | -45.6%
COc1ccc(Cl)cc1Nc1nc(-c2cccnc2)cs1 | 5.19%
OCC1(Cc2ccccc2)CCCN(C2CCCC2)C1 (stereo not drawn) | -8.01%
CN1CCN(Cc2nc3c(c(=O)[nH]c(=O)n3C)n2CCc2ccccc2)CC1 | -28.1%
O=C(NCc1ccco1)/C(=C/c1ccc([N+](=O)[O-])cc1)NC(=O)c1ccco1 | -69.5%
Cc1ccc(CC(=O)NCc2ccc3c(c2)OCO3)cc1 | 2.24%
CCO[C@@H]1OC(C(=O)N2CCOCC2)=C[C@H](c2cn(C(C)=O)c3ccccc23)[C@H]1CCCO | -20.3%
CCn1cc(C(=O)NCCC(C)C)c(=O)c2cc(S(=O)(=O)N3CCCCC3)ccc21 | -7.53%
CCN(CC)C(=O)CSc1nnc(-c2ccccn2)n1-c1ccc(C)c(C)c1 | -24.8%
CCOc1cc(/C=C2/NC(=O)N(CC(=O)OC)C2=O)ccc1O | 3.71%
COc1ccc(OCC(=O)N2CCN(C(=O)c3ccc(F)cc3)CC2)cc1 | -20.2%
O=C(NCc1ccncc1)C(=O)NCC1OCCCN1S(=O)(=O)c1cc(F)ccc1F (stereo not drawn) | 4.86%
COc1ccc(NS(=O)(=O)c2cc3c(cc2C)N(C)CCO3)cc1 | -10.5%
COc1cc2c(cc1OC)CN(c1nc(CN3CCOCC3)nc3sc4c(c13)CCC(C)C4)CC2 (stereo not drawn) | -67.5%
CCCCC(C(=O)NC(=O)NCc1ccccc1)N1C(=O)c2ccccc2C1=O (stereo not drawn) | 11%

SMILES | hERG current change (%, negative = inhibition) at 10uM
CC(=O)c1sc(NC(=O)C2CC(=O)N(Cc3ccccc3)C2)nc1-c1ccccc1 (stereo not drawn) | -15%
Cc1oc2c(C)c3oc(=O)c(CCC(=O)NCCCN4CCCC4=O)c(C)c3cc2c1C | -14.8%
Cc1ccc(C(=O)NC(=S)N2CCN(C)CC2)cc1 | -1.37%
CCOC(=O)C1CCN(c2ccc([N+](=O)[O-])cc2)CC1 | -68.9%
CSCCC(=O)NC1CC(C)(C)Cc2c1cnn2-c1ccccc1C (stereo not drawn) | -10.4%
CN1CCN(/N=C/c2nc(-c3ccc(Cl)cc3)n3ccccc23)CC1 | -62.1%
CN(Cc1ccccc1)C(=O)c1ccccc1NC(=O)c1ccco1 | 20%
COc1cc(CN2CC=C(c3ccc(F)cc3)CC2)cc(OC)c1 | -57.3%
O=C(/C(=N\Nc1ccc([N+](=O)[O-])cc1)Sc1nnnn1-c1ccccc1)c1ccccc1 | 17.9%
COc1ccc(OC)c(NC(=O)CCCCCn2nnc3ccccc3c2=O)c1 | -2.09%
C/C(=N\OCc1ccccc1C#N)c1cc2ccccc2o1 | 0.146%
O=C(c1ccccc1)N1CCN(c2ccc([N+](=O)[O-])c(NCC3CCCO3)c2)CC1 (stereo not drawn) | -76.9%
Cc1ccc(C2=NN(CC(=O)NCc3ccccn3)C(=O)CC2)cc1 | -11.6%
Cc1ccc(S(=O)(=O)NCCCCCC(=O)NC(C)(C)CO)cc1 | 13.7%
COc1ccc2oc(C)c(C(=O)c3ccccc3)c2c1 | -7.34%
Cn1c(CCNC(=O)c2ccccc2F)nnc1SCC(=O)Nc1ccccc1F | 3.44%
COc1ccc(CNC/C=C/c2ccccc2)cc1.Cl | -42.2%
Clc1ccc(-c2csc(N/N=C\c3cccnc3)n2)cc1 | 6.05%
COc1cccc(-c2ccc(NC(=O)C3CCCN(Cc4cnc(C)s4)C3)cc2)c1 (stereo not drawn) | 2.11%
CCN1CCN(c2nc3c(c(=O)[nH]c(=O)n3C)n2CCCc2ccccc2)CC1 | -79.2%
CCN1CCN(CC(=O)c2c(C)n(Cc3ccccc3)c3ccc(OC)cc23)CC1 | -41.3%

SMILES | hERG current change (%, negative = inhibition) at 10uM
O=C(COC(=O)[C@@H]1CCCN1S(=O)(=O)c1ccccc1F)Nc1ccc(OC(F)F)cc1 | -61.7%
Cc1ccc(C(=O)NCC(=O)OCC(=O)Nc2ccc(Cl)cc2C(F)(F)F)cc1C | -4.47%
O=C(NCCCn1ccnc1)c1nn2c(C(F)(F)F)cc(-c3ccc(Br)cc3)nc2c1Cl | -65.7%
CCCCCCCNC(=O)COc1ccc2c(c1)C(=O)CC(C)(C)O2 | -14.4%
CSc1ccc(NC(=O)NCc2ccccc2)cc1 | 19%
CC(Sc1nc(O)c(-c2ccccc2)c(=O)[nH]1)C(=O)Nc1ccc(Cl)cc1 (stereo not drawn) | 26.9%
CC(=O)N1CCc2cc(S(=O)(=O)NCCC(=O)NC3CCCc4ccccc43)ccc21 (stereo not drawn) | 2.54%
CCC1(C)Cc2ccccc2-c2c1c(=O)n(-c1ccc(C)cc1)c1nnnn21 (stereo not drawn) | 2.8%
COc1cc(OC)cc(C(=O)NC2CCN(CCCOc3ccccc3)CC2)c1 | -70.2%
Cc1cc(=O)oc2cc(OCC(=O)Nc3ccccc3C(N)=O)c(Cl)cc12 | 18.5%
COc1cc(CNn2nnnc2N)ccc1OCc1c(Cl)cccc1Cl | -1.22%
O=C(CCC(=O)N1CCOc2ccc(Cl)cc21)NCCN1CCOCC1 | 3.97%
C=CCn1cnc2scc(-c3ccc(C)cc3)c2c1=O | -10.4%
CCn1c(SCC(=O)Nc2c(C#N)cnn2-c2ccccc2)nnc1-c1cccs1 | -13.6%
Cc1cc(C)n(CCNC(=O)C2CCC(=O)N(Cc3ccc(Cl)cc3)C2)n1 (stereo not drawn) | 15.2%
Cc1ccccc1CN1CCC(n2nccc2NC(=O)CCCc2ccccc2)CC1 | -49.3%
O=C(NCC1CCCO1)c1cccs1 (stereo not drawn) | 4.89%
CCOC(=O)N[C@H](Cc1c[nH]c2ccccc12)C(=O)NC1CC1 | 3.42%
Cc1cc(C)nc(NS(=O)(=O)c2ccc(NC(=O)c3ccc4c(c3)OCO4)cc2)n1 | -0.197%
O=C(CCC1CCCCC1)NCCN1C2=NC[C@H](Cc3ccc(O)cc3)N2C[C@H]1Cc1ccc(O)cc1 | -4.37%
COc1cc(O)c(C(CCN2CCCC2)c2cc(OC)c(OC)c(OC)c2)c(OC)c1 (stereo not drawn) | -7.35%
